The target in assay [1] is Tyrosine-protein kinase SYK (Homo sapiens) (UniProt P43405). Conditions: at 1 µM.
Assay [2] addresses T1, Tyrosine-protein kinase Tec (Homo sapiens) (UniProt P42680).
T1 sequence (whole entry): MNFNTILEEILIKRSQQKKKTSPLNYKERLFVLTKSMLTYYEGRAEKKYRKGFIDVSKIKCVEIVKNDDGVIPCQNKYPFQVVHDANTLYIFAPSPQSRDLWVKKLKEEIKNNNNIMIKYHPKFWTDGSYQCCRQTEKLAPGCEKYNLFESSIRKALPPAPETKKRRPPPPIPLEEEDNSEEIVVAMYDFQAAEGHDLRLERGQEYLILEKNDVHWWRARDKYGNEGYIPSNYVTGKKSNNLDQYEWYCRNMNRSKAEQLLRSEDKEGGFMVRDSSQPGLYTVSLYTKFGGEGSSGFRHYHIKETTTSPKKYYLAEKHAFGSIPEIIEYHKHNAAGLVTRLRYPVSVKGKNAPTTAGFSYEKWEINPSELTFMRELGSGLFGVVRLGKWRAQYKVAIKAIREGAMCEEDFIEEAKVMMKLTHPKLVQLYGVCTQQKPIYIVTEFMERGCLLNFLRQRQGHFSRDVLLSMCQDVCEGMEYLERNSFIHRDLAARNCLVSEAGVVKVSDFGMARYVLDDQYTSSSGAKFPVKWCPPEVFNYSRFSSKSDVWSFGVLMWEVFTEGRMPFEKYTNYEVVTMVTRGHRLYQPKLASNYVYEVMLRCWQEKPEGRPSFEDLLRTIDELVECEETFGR
Conditions: at 0.1 µM.

Assay [3] concerns the target T1, Tyrosine-protein kinase Tec (Homo sapiens). The settings on record: at 1 µM.
Assay [4] deals with Angiopoietin-1 receptor (Homo sapiens) (UniProt Q02763). Conditions: at 0.1 µM.
Chain of Angiopoietin-1 receptor (Homo sapiens) (Q02763 whole entry): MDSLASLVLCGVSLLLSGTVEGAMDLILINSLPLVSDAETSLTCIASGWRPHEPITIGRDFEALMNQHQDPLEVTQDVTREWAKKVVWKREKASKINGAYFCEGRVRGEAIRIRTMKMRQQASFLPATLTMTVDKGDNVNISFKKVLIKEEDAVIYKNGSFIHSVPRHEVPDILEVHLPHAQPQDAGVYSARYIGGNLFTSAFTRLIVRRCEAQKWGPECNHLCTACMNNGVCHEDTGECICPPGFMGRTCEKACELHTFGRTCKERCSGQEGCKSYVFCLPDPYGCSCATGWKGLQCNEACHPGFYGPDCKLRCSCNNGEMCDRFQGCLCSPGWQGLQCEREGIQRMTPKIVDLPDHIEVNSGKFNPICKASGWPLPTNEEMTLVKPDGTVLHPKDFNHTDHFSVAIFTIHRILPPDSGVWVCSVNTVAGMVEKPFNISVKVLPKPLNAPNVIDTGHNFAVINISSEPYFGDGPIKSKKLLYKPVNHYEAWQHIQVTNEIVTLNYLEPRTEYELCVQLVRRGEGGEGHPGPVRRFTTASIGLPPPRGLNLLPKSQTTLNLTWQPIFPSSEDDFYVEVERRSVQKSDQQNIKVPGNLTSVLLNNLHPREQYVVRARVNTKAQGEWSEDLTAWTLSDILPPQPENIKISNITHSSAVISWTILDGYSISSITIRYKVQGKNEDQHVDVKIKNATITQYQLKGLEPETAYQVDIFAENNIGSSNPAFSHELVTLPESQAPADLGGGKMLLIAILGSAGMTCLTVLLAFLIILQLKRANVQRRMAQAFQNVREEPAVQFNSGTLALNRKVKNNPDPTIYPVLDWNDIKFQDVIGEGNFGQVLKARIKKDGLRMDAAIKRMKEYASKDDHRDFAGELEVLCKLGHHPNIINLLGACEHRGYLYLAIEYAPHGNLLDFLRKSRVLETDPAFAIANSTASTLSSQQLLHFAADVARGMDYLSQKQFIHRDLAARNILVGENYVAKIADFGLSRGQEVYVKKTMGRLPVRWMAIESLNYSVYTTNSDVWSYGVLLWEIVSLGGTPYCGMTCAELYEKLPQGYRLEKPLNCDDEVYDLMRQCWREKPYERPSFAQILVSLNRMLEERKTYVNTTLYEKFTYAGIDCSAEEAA
The target is the same in assay [5]. Conditions: at 1 µM.
Assay [6] has as its target T2, Non-receptor tyrosine-protein kinase TNK1 (Homo sapiens) (UniProt Q13470).
T2 sequence (whole entry): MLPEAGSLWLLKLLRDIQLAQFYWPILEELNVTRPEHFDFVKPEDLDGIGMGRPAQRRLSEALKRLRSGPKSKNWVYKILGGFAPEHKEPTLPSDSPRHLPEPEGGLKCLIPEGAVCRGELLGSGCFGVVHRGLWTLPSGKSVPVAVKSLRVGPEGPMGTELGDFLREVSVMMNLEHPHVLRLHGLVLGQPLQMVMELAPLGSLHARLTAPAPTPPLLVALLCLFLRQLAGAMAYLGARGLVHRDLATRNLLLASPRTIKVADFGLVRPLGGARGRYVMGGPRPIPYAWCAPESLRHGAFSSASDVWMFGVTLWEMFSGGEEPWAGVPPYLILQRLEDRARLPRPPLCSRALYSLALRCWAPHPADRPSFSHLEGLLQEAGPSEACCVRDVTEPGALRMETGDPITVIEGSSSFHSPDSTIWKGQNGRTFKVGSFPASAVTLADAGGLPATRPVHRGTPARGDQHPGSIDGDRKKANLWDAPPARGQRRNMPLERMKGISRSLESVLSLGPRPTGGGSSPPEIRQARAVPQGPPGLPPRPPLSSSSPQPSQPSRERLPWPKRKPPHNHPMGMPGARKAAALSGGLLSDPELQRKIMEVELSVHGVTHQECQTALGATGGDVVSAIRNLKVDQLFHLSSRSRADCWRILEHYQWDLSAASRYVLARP
The settings on record: at 0.1 µM.

For assay [7], the target named is T2, Non-receptor tyrosine-protein kinase TNK1 (Homo sapiens). Conditions: at 1 µM.
Assay [8] deals with Activated CDC42 kinase 1 (Homo sapiens) (UniProt Q07912). The settings on record: at 0.1 µM.
The target is the same in assay [9]. The settings on record: at 1 µM.
Assay [10] has as its target High affinity nerve growth factor receptor (Homo sapiens) (UniProt P04629). The settings on record: at 0.1 µM.
Assay [11] has the same target. The settings on record: at 1 µM.
The target in assay [12] is BDNF/NT-3 growth factors receptor (Homo sapiens) (UniProt Q16620). The settings on record: at 0.1 µM.
Chain of BDNF/NT-3 growth factors receptor (Homo sapiens) (Q16620 32-822 limits assumed): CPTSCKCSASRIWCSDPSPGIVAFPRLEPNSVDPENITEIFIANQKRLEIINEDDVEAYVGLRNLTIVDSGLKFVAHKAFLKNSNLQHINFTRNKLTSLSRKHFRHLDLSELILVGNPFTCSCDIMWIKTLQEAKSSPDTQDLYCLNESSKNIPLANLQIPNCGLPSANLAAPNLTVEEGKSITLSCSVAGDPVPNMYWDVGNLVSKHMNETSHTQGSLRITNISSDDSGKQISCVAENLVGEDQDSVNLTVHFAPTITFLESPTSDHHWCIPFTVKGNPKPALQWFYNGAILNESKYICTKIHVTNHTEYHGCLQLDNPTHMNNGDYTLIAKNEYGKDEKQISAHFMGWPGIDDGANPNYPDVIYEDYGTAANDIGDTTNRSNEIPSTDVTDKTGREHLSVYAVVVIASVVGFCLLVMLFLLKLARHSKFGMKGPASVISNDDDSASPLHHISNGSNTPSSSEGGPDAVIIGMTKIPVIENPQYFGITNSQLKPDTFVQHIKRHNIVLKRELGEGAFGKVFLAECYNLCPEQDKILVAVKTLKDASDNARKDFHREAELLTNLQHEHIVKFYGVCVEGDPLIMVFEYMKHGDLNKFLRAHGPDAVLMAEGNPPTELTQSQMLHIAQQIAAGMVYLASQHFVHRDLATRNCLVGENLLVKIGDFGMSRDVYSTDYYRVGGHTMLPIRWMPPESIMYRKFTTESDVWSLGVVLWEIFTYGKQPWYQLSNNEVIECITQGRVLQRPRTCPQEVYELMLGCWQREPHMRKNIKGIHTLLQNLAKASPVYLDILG
The target is the same in assay [13]. Conditions: at 1 µM.
For assay [14], the target named is NT-3 growth factor receptor (Homo sapiens) (UniProt Q16288). The settings on record: at 0.1 µM.
Chain of NT-3 growth factor receptor (Homo sapiens) (Q16288 32-839 limits assumed): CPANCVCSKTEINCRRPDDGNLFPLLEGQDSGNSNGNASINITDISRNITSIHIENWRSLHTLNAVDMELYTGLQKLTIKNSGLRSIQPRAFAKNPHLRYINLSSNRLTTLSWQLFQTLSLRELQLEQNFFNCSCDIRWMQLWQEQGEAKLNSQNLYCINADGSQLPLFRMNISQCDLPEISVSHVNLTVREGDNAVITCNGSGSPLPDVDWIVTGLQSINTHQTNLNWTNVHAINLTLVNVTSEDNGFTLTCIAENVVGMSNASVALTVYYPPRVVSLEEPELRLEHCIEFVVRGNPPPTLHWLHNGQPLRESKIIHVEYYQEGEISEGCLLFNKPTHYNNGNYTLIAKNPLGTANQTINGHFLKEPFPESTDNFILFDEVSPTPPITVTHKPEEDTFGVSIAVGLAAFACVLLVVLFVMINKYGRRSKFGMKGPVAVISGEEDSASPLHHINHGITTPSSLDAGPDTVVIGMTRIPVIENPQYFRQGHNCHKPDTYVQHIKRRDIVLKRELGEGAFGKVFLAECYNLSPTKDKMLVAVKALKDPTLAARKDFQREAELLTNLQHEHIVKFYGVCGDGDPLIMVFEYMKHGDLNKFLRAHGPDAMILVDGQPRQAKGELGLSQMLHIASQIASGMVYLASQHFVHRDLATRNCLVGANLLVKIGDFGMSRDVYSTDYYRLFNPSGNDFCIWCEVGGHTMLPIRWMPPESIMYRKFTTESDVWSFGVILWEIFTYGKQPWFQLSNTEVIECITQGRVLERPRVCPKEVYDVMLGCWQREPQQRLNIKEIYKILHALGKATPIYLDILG
The target is the same in assay [15]. Conditions: at 1 µM.
In assay [16] the target is T3, Tyrosine-protein kinase TXK (Homo sapiens) (UniProt P42681).
T3 sequence (whole entry): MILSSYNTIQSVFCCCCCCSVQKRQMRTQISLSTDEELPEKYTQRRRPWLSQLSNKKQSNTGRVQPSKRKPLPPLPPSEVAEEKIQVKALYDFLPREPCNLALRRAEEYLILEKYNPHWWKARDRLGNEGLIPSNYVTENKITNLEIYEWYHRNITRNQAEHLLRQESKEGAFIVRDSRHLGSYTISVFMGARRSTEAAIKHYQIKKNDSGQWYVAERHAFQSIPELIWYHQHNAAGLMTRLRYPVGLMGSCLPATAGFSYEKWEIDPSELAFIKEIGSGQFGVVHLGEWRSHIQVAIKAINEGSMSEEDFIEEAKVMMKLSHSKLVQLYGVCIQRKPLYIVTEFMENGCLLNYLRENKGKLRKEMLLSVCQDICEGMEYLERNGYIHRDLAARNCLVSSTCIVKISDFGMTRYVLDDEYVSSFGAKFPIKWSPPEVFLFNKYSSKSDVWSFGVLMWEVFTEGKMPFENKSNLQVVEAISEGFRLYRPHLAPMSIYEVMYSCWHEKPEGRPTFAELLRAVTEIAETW
The settings on record: at 0.1 µM.

Assay [17] deals with T3, Tyrosine-protein kinase TXK (Homo sapiens). The settings on record: at 1 µM.
The target of assay [18] is Non-receptor tyrosine-protein kinase TYK2 (Homo sapiens) (UniProt P29597). The settings on record: at 0.1 µM.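 Further: each value is a mean of the inhibition readings.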
Chain of Non-receptor tyrosine-protein kinase TYK2 (Homo sapiens) (P29597 whole entry): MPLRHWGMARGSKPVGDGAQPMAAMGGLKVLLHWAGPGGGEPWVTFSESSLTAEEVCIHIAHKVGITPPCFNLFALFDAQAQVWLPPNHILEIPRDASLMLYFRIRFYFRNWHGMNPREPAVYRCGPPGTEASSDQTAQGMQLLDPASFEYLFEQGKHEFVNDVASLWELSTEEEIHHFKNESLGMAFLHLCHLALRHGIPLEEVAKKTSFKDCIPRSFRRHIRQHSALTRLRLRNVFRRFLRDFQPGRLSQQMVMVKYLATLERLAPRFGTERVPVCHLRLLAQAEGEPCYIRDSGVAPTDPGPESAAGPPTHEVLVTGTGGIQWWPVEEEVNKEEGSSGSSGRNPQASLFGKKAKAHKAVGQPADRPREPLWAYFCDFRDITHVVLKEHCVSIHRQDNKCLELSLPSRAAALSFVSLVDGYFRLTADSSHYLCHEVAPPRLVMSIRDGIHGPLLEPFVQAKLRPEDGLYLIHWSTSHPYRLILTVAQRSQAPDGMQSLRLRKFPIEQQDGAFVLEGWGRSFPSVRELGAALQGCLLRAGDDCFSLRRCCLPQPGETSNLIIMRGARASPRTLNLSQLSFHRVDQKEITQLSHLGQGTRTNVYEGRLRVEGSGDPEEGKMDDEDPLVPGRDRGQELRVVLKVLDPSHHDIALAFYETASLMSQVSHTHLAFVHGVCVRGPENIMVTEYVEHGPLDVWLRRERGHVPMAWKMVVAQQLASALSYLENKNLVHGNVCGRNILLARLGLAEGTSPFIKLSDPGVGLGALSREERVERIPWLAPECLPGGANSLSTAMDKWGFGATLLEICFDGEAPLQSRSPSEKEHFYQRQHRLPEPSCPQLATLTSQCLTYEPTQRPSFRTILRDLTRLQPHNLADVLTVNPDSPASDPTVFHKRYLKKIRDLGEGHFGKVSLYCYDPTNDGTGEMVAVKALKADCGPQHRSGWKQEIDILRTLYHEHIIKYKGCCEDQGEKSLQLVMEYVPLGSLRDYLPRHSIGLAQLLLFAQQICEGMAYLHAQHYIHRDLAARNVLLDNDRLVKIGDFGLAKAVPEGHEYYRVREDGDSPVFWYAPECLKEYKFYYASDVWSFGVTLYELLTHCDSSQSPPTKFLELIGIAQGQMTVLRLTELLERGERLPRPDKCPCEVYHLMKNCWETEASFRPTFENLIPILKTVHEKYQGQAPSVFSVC
Assay [19] addresses T4, Dual specificity protein kinase TTK (Homo sapiens) (UniProt P33981).
T4 sequence (whole entry): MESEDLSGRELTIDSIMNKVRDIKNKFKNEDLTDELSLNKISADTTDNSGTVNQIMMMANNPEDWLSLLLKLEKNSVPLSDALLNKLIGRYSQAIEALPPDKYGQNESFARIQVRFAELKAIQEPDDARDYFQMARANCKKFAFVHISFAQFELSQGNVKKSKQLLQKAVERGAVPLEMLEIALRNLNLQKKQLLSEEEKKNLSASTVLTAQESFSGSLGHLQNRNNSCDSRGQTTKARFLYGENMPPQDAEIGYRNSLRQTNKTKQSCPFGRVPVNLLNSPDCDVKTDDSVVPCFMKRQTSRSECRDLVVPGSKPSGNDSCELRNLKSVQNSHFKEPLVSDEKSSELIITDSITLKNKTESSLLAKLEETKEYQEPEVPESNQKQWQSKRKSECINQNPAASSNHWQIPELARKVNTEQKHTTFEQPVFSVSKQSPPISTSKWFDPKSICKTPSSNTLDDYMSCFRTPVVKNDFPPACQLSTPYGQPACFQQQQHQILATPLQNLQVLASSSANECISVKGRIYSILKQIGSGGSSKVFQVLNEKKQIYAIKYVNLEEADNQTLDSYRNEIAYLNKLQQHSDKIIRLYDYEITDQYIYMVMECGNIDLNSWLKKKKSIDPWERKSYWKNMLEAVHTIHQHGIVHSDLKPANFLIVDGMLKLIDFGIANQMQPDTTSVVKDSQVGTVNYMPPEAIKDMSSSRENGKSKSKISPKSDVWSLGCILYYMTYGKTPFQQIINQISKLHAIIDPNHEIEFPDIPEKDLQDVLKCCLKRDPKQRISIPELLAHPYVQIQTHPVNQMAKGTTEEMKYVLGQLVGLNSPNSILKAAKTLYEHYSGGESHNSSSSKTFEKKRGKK
Conditions: at 1 µM.

The target in assay [20] is T5, Aurora kinase A (Homo sapiens) (UniProt O14965).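 Further: each reported value is a mean percent inhibition of Aurora-A.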
T5 sequence (whole entry): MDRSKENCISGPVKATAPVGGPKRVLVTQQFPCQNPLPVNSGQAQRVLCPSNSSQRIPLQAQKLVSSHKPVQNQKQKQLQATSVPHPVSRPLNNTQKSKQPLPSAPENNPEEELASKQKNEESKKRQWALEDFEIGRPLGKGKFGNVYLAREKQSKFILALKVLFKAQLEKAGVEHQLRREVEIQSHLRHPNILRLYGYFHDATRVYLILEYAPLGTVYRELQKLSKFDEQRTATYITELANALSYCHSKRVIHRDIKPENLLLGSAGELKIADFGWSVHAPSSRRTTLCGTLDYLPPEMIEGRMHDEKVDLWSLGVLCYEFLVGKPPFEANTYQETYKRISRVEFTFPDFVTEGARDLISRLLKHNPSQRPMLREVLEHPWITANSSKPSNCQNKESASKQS
Conditions: at 0.1 µM.

Chain of High affinity nerve growth factor receptor (Homo sapiens) (P04629 33-796 limits assumed): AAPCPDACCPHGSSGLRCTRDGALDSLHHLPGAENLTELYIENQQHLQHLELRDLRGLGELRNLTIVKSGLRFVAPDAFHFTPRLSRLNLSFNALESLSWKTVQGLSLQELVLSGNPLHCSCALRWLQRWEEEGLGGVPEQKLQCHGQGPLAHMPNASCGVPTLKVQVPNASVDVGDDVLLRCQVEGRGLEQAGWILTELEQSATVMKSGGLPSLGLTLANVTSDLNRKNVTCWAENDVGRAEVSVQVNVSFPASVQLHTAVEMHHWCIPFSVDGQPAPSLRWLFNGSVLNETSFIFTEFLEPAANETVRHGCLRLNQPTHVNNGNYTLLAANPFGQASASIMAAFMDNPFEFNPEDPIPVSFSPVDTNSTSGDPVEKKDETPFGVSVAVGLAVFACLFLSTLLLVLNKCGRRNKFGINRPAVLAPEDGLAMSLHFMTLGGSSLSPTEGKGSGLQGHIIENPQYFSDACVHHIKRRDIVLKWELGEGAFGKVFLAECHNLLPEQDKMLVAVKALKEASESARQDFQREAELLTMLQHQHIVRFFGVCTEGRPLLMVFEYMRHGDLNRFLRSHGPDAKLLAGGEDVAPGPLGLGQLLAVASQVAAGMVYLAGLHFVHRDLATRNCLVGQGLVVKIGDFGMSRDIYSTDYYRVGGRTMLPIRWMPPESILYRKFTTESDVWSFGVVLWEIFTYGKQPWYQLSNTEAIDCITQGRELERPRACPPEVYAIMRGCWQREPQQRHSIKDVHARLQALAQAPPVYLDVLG

Consider `O=C(Nc1ccc(Oc2ccc3[nH]c(NC(=O)c4ccccc4)nc3c2)cc1)Nc1cc(C(F)(F)F)ccc1F`, for which the inhibition in [1] was -0.11%; in [2] it was 4.86%; in assay [3] it was 8.67%; in assay [4], 9.81%; in assay [5], 60.5%; in assay [6] it was 4.53%. The inhibition in assay [7] worked out at 40%; in assay [8], 0.59%; in assay [9] it was 4.59%; in assay [10] it was 5.99%; in [11] it was 52.2%; in [12], 5.11%. Moreover, the inhibition in assay [13] is 35.1%; in assay [14], 8.01%; in [15], 41%; in [16], 3.06%; in assay [17] it was 6.27%; in assay [18] it was -4.63%. Moreover, the inhibition was determined as 19.2% in [19] and 1.31% in [20].
Consider `CCc1ccc(Oc2nccc(-c3c(-c4ccc(F)cc4)ncn3C3CCNCC3)n2)cc1`, for which the inhibition is 2.45% in assay [1]; 6.67% in assay [2]; 4.84% in assay [3]; 3.66% in [4]; 4.41% in assay [5]; 1.24% in [6]. For the same compound, the inhibition was 0.88% in [7]; 1.41% in [8]; 2.2% in [9]; 4.16% in assay [10]; 3.03% in assay [11]; 1.6% in assay [12]. For the same compound, the inhibition worked out at 2.36% in [13]; 1.82% in assay [14]; 3.29% in [15]; 6.85% in assay [16]; 4.56% in assay [17]; 1.68% in assay [18]. The inhibition turned out to be 4.86% in assay [19] and 3.7% in assay [20].
With `COc1ccc(C2=C(N3CCc4ccccc43)C(=O)NC2=O)cc1`, the inhibition amounted to 2.15% in [1]; 5.51% in assay [2]; 6.81% in assay [3]; 2.29% in assay [4]; 3.07% in assay [5]; 4.3% in assay [6]. The inhibition stood at 13.9% in assay [7]; 1.51% in [8]; 2.14% in assay [9]; 5.01% in [10]; 3.66% in assay [11]; 3.2% in assay [12]. For the same compound, the inhibition in assay [13] is 2.97%; in assay [14], 3.23%; in [15] it was 3.14%; in [16] it was 3.28%; in [17] it was 4.15%; in assay [18], -3.26%. Besides, the inhibition was found to be 5.34% in assay [19] and 1.27% in assay [20].
As for `Cc1ccc(NC(=O)c2ccoc2)cc1-c1ccc(C(=O)NCC2CC2)cc1`, the inhibition in [1] was -2.99%; in assay [2], 0.28%; in [3], 3.18%; in [4] it was 1.56%; in assay [5], 3.38%; in assay [6] it was 0.21%. In addition, the inhibition in assay [7] was found to be 5.38%; in assay [8], 0.62%; in [9], 0.64%; in [10], 2.04%; in [11] it was 1.15%; in [12] it was 2.58%. The inhibition is 1.82% in assay [13]; 2.37% in assay [14]; 0.07% in assay [15]; -0.38% in assay [16]; 2.18% in assay [17]; -3.59% in [18]. In addition, the inhibition stood at 4.41% in assay [19] and 2.28% in assay [20].
For `Cc1ccc(C(=O)NC2CCC2)cc1-c1ccc(C(=O)NCC2CC2)cc1`, the inhibition was 0.85% in assay [1]; 3.37% in [2]; 2.28% in assay [3]; 2.59% in assay [4]; 1.2% in assay [5]; -0.31% in assay [6]. Also, the inhibition is -1.43% in [7]; 1.04% in assay [8]; 1.08% in assay [9]; -0.6% in [10]; 3.19% in assay [11]; 1.02% in assay [12]. Also, the inhibition is 1.56% in [13]; 2.08% in [14]; 1.92% in assay [15]; 2.58% in assay [16]; 3.4% in [17]; -0.8% in assay [18]. Also, the inhibition stood at 9.27% in assay [19] and 2.11% in assay [20].
Take `O=C(Nc1n[nH]c2nc(-c3ccco3)ccc12)C1CC1`: the inhibition in assay [1] was found to be 1.5%; in assay [2], 1.47%; in assay [3], 3.97%; in assay [4] it was 5.28%; in assay [5], 10.4%; in [6] it was 0.16%. Also, the inhibition is 1.24% in assay [7]; -0.07% in assay [8]; 0.93% in assay [9]; 4.04% in [10]; 3.29% in assay [11]; 0.95% in assay [12]. Further, the inhibition is 2.36% in assay [13]; 1.6% in [14]; 5.42% in [15]; 2.21% in [16]; 2.84% in [17]; -1.75% in [18]. The inhibition in assay [19] was -0.72%; in assay [20] it was 2.22%.

These data come from ChEMBL document CHEMBL1961873, “Compounds: GSK PKIS; Assays: Nanosyn kinase panel” (2012).
